Measured values published in PMC4336329 (PLoS ONE, 2015).
About 14,000 (4.5%) of roughly 310,000 compounds showed an effect of 50% or more. The effect is printed as a negative number. The sample holds strong results, similar compounds and a random draw of the others, so the mix is not that of the screen.

Biological target: human ether-à-go-go-related gene (hERG) potassium channel (human, UniProt Q12809)
Experiment: primary screen, population patch clamp on CHO cells stably expressing hERG; higher = less effect of the substance
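Note: peak tail current of the secondary pulse compared with the same well before compound.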

Chain of human ether-à-go-go-related gene (hERG) potassium channel (Q12809 whole entry, looked up): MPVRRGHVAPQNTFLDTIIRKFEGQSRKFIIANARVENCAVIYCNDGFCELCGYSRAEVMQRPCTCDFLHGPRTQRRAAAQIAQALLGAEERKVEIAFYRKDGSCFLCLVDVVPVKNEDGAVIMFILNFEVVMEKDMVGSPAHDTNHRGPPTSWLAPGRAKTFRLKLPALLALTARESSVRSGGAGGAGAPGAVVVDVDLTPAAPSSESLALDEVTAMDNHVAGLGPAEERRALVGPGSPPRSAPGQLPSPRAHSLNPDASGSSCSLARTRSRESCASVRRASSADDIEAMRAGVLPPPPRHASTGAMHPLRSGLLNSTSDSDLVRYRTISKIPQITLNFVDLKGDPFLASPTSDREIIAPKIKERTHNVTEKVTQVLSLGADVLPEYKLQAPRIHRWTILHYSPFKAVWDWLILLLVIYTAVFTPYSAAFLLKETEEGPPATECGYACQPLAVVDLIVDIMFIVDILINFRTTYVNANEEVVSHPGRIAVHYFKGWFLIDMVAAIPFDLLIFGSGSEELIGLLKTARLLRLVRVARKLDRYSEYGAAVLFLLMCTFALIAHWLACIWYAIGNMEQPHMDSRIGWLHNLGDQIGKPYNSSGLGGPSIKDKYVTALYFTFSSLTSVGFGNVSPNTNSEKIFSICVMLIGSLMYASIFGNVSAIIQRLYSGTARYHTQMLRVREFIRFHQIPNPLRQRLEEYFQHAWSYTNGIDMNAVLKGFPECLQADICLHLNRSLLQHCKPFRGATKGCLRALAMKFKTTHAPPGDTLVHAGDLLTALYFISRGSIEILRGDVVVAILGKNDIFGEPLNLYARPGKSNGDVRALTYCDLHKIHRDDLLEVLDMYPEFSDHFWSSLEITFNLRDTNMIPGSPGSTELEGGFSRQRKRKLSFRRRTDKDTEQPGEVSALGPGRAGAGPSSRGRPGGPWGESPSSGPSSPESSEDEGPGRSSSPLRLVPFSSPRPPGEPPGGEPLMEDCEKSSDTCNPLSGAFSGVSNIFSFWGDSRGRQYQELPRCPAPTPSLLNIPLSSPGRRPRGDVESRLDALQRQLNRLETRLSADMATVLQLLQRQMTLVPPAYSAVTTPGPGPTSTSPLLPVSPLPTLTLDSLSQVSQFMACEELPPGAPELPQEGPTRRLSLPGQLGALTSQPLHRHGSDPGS

Row | Compound | hERG current change (%, negative = inhibition) at 10uM
1 | Cc1ccc(N(CC(=O)N2CCOCC2)S(=O)(=O)c2ccccc2)cc1 | -2.35%
2 | Clc1ccccc1CSc1nnc(-c2cccnc2)n1Cc1ccco1 | -43.1%
3 | O=C(NCc1ccccc1F)C1CCC(=O)N(Cc2ccc(Cl)cc2)C1 (stereo not shown) | -42.1%
4 | O=C(Nc1ccc(O)cc1C(=O)O)c1ccc2c(c1)C(=O)N(Cc1ccco1)C2=O | -16.8%
5 | CCN(CC(=O)Nc1c(F)cccc1F)C(=O)Cc1ccccc1 | -1.53%
6 | Cn1c(SCC(=O)c2ccccc2)nnc1-c1ccco1 | -39.5%
7 | Cc1ccc(CNc2nc(C)nc3sc4c(c23)CCC4)cc1 | -4.22%
8 | Cc1cccc(NC(=S)NC(C)C(c2cccs2)N2CCN(C)CC2)c1C (stereo not shown) | -60.5%
9 | COC(=O)CSc1nnc(-c2cccs2)n1-c1ccc(Cl)cc1 | -60.4%
10 | CCOc1c(Cl)cc(C(=O)NCCN2CCCCC2)cc1Cl | -58.6%
11 | O=S(=O)(NCc1cccnc1)c1cccc2cccnc12 | 6.44%
12 | O=C(CSc1nc2ccccc2c(=O)n1-c1ccc(F)c(Cl)c1)Nc1cccc(S(=O)(=O)N2CCOCC2)c1 | 21.8%
13 | CCC(C)(C)n1nnnc1C(c1ccc(C)cc1)N1CCCC1.Cl (stereo not shown) | -11.7%
14 | CN(C(=O)c1ccc(OC2CCN(CCc3ccccc3)CC2)cc1)C1CCCCC1 | -63.5%
15 | O=C(c1cc2ccccc2oc1=O)N(Cc1ccc2c(c1)OCO2)Cc1ccco1 | -59.3%
16 | N#Cc1c(-c2ccco2)cc(C2CC2)nc1SCC(=O)c1ccccc1 | 17.4%
17 | CCN(CC)S(=O)(=O)c1ccc(C(=O)NCc2nnc(SCC(=O)OC)n2C)cc1 | -1.87%
18 | CC(C(=O)OCC(=O)c1ccc([N+](=O)[O-])cc1)N1C(=O)C2C3C=CC(C3)C2C1=O (stereo not shown) | -43%
19 | O=C(CN1CCN(S(=O)(=O)c2ccccc2)CC1)Nc1ccccc1C(=O)c1ccccc1 | -19.4%
20 | CCN(CC)S(=O)(=O)c1ccc(C)c(NC(=O)CNc2cccc(S(=O)(=O)N3CCOCC3)c2)c1 | -17.7%
21 | CCCCn1c(=NC(=O)c2cccnc2)c(C#N)cc2c(=O)n3cccc(C)c3nc21 | -10.6%
22 | C=CCn1c(C)cc(C(=O)COC(=O)c2cncc(Br)c2)c1C | -55.9%

Row | Compound | hERG current change (%, negative = inhibition) at 10uM
23 | C=C1c2ccccc2NC(=S)N1Cc1ccc2c(c1)OCO2 | 27.5%
24 | CCN(CC(=O)NCc1ccc(Cl)cc1)C(=O)c1ccc(S(=O)(=O)N(C)C)cc1 | -33.2%
25 | CCOC(=O)c1c(C)[nH]c(C(=O)C(C)OC(=O)c2cnc(C)cn2)c1C (stereo not shown) | -0.804%
26 | COc1cc(/C=C/CN2CCN(Cc3ccc(C)o3)C(CCO)C2)ccc1O (stereo not shown) | -6.62%
27 | COc1ccc(C(=O)N(Cc2ccccc2)c2ccc(C)cc2)cc1S(=O)(=O)N1CCOCC1 | -67.7%
28 | CSCC[C@H](NC(=O)OC(C)(C)C)c1nnc(SCC(=O)Nc2c(C)cccc2C)o1 | -14.5%
29 | COc1ccc(N/C(N)=N/c2nc(CSc3ccc(Cl)cc3)cc(=O)[nH]2)cc1 | 17.5%
30 | O=[N+]([O-])c1cccc(-c2ccc(C(=S)N3CCN(c4ccccc4)CC3)o2)c1 | 27.7%
31 | COc1ccc(Nc2nc(N)nc(CN3CCC(C)CC3)n2)cc1 | -75.4%
32 | Cc1ccc2[nH]c(C(=O)O)c(NC(=O)CN3CCN(c4cccc(C)c4C)CC3)c2c1.Cl | 13.1%
33 | Cc1ccc(-c2nnc(OCc3cccnc3)c3ccccc23)cc1 | -75.7%
34 | c1ccc(NCc2cccnc2)cc1 | 12.1%
35 | Cc1cc(NCc2ccccn2)ccc1Br | -16.5%
36 | Cc1cc(C)c(OCCNCc2ccccc2)c(C)c1.O=C(O)C(=O)O | -5.71%
37 | CC(C)OCCCNC(=O)c1cn(C)c2ccc(S(=O)(=O)N(C)C3CCCCC3)cc2c1=O | -22%
38 | CCOc1ccc(S(=O)(=O)n2ccnc2C)cc1 | 14.5%
39 | Fc1ccccc1N1CC(c2ccccc2)C(c2cccs2)=N1 (stereo not shown) | 9.56%
40 | CNC(=S)NNC(=O)c1cccn(Cc2cccc(C(F)(F)F)c2)c1=O | 22.2%
41 | COc1ccccc1NS(=O)(=O)c1ccc(O)cc1 | 1.44%
42 | CCCN(CCC)CCCNC(=O)c1cn(C)c2ccc(S(=O)(=O)N(C)C3CCCCC3)cc2c1=O | -73.7%
43 | CC(C)(CNC(=O)c1cccc(NS(=O)(=O)c2ccc(Br)cc2)c1)N1CCOCC1 | -33.7%
44 | CCOC(=O)c1c(NC(=O)c2ccco2)n(C2CCCCC2)c2nc3ccccc3nc12 | -35.6%

Row | Compound | hERG current change (%, negative = inhibition) at 10uM
45 | COC1(OC)N=C(N)C2(C#N)C(c3ccccc3)NC(C)=CC12C#N (stereo not shown) | 2.16%
46 | CCCSc1nnc(-c2cccc(S(=O)(=O)N(C)C)c2)n1-c1cc(OC)ccc1OC | -68.2%
47 | COc1cc(NC(=O)Cc2ccccc2)ccc1NC(=O)c1ccco1 | 18.5%
48 | NS(=O)(=O)c1ccc(CCNC(=O)CCS(=O)(=O)c2ccc(Br)cc2)cc1 | 19.2%
49 | Cn1c(SCC(=O)c2cccs2)nnc1-c1ccco1 | 11.8%
50 | COc1ccc(C(=O)c2coc3ccc(O)c(CN4CCOCC4)c23)cc1 | -51.2%
51 | COC(=O)N1CCN(c2ccc(Cl)c(Cl)c2)CC1 | -1.86%
52 | COc1ccc(C2=NO[C@@H]3C(=O)N(Cc4ccccc4)C(=O)[C@H]23)cc1OC | -1.95%
53 | O=C(COC(=O)C1CC1)Nc1ncc(Cl)cc1Cl | 8.23%
54 | CCn1cc(CN2CCC(n3nccc3NC(=O)c3cccc(F)c3)CC2)cn1 | -6.71%
55 | Cc1ccc(S(=O)(=O)Cn2nnnc2C(CC(C)C)N2CCC(C(N)=O)CC2)cc1 (stereo not shown) | -12.2%
56 | CCOC(=O)C1CCN(S(=O)(=O)c2cc(C(=O)OC)n(C)c2)CC1 | -8.49%
57 | CCN(CC)C(=O)Oc1ccc(Br)cc1C(=O)Nc1ccc(F)c(Cl)c1 | 2.76%
58 | Cc1cc2oc3ccc(NCCCn4ccnc4)cc3c(=O)c2cc1C | 6.32%
59 | COc1ccc(S(=O)(=O)n2nc(-c3cc(OC)c(OC)c(OC)c3)cc2N)cc1OC | -2.63%
60 | COc1ccc(Cl)cc1N(CC(=O)Nc1ccc2c(c1)OCO2)S(C)(=O)=O | -24%
61 | COc1cccc(C(=O)N2CCN(Cc3cc(Br)ccc3OC)CC2)c1.O=C(O)C(=O)O | -51.8%
62 | O=C(NCCOc1ccccc1Cl)c1ncn[nH]1 | -2.83%
63 | Cc1cccc2sc(NNC(=O)c3cc(-c4cccs4)nc4ccccc34)nc12 | 13.4%
64 | CC1CC(C)CN(CCCOc2ccccc2[N+](=O)[O-])C1.O=C(O)C(=O)O (stereo not shown) | -35.5%
65 | O=C(C1CCN(c2nc3ccc(Br)cc3s2)CC1)N1CCC2(CC1)OCCO2 | -62.3%
66 | O=C(Nc1ccccc1Oc1cccnc1)C1CCCN(Cc2cccc(Cl)c2)C1 (stereo not shown) | -30.2%

Row | Compound | hERG current change (%, negative = inhibition) at 10uM
67 | Cc1ccc2nc(-c3ccc(-c4ccccn4)s3)cn2c1 | -1.76%
68 | CCCc1cc(C(=O)NCc2ccco2)no1 | 9.57%
69 | Cc1ccc(-c2nc(C#N)c(NCc3ccco3)o2)cc1 | -0.709%
70 | Cc1cc(C)n(-c2nc(SCC(=O)O)c3c4c(sc3n2)COC(C)(C)C4)n1 | 2.48%
71 | Clc1ccc2c(c1)C(c1ccccc1Cl)=NCc1nnc(N3CCN(CCOc4ccccc4)CC3)n1-2.O=C(O)/C=C/C(=O)O | -72.7%
72 | Cc1cc(C[n+]2ccsc2N)c2ncccc2c1.[Br-] | -48.2%
73 | CCCc1ccc(OCC(=O)NNC(=O)c2cccnc2)cc1 | -10.9%
74 | COc1cccc(-c2nc(CS(=O)(=O)CC(=O)NCCc3ccc(OC)cc3OC)c(C)o2)c1 | -13%
75 | O=C(NCCN1CCN(c2ccc([N+](=O)[O-])cc2)CC1)NCc1ccccc1 | -67.7%
76 | CCOC(=O)c1nn(-c2ccc(C)cc2)cc1C(=O)c1ccccc1 | -9.04%
77 | COc1ccc(OCCCC(=O)OCC(=O)c2ccc3c(c2)NC(=O)CO3)cc1 | 15.7%
78 | COc1ccc(CCNC(=O)c2ccccc2C(=O)NCCc2ccc(OC)cc2)cc1 | -12%
79 | O=C1c2cccc(OCC(=O)N3CCCc4ccccc43)c2CCN1Cc1ccc(Br)cc1 | 6.7%
80 | Cc1ccn2c(=O)nc(SCc3cccc(C(F)(F)F)c3)nc2c1 | -51.5%
81 | S=c1[nH]c2ccccc2n1CCOc1ccccc1 | 8.28%
82 | COc1ccc(C(=O)N2CCN(Cc3cc(OC)ccc3OC)CC2)cc1.O=C(O)C(=O)O | -36%
83 | COc1cccc(N(CC(=O)N/N=C(\C)c2cccs2)S(C)(=O)=O)c1 | 6.58%
84 | O=C(NCCC1CCCCN1S(=O)(=O)c1cccs1)C(=O)Nc1ccc(F)cc1 (stereo not shown) | -6.79%
85 | COc1ccc(C)cc1N(CC(=O)N1CCOCC1)S(C)(=O)=O | 21.2%
